Measured potencies and affinities stand elsewhere.
Molecular target: T1, fMet-Leu-Phe receptor (Homo sapiens) (UniProt P21462)
T1 sequence (whole entry): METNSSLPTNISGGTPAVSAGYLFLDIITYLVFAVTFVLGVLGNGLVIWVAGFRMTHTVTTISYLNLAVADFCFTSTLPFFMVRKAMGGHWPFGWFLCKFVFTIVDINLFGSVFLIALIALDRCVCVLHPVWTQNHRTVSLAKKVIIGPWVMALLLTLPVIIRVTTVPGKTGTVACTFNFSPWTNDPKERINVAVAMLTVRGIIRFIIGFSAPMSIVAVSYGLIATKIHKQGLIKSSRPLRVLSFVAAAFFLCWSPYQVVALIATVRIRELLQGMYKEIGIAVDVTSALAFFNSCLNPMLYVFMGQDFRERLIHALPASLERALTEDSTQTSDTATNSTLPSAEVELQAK
Assay: human FPR1 ligand displacement potency – cell-based, flow cytometry, Ki from IC50, dose response (AID 724); call rule not given here
Assay type: functional

KI MICROM, active:
COc1ccc(-c2c(C(F)(F)F)oc3cc(OC(=O)c4ccco4)ccc3c2=O)cc1OC 3.3 µM
CCc1cc2c(=O)c(-c3nc4ccccc4n3C)c(C)oc2cc1OC(C)=O 0.3 µM
Cc1[nH]c2c(-c3ccc(Cl)cc3)c(C(F)(F)F)nn2c(=O)c1Cc1ccccc1 2.5 µM
COc1ccccc1-c1c(C(F)(F)F)oc2cc(OC(=O)c3ccco3)ccc2c1=O 1.1 µM
COc1ccc(-c2c(C(F)(F)F)oc3cc(OC(=O)c4cccnc4)ccc3c2=O)cc1OC 8.9 µM
O=C(Oc1ccc2c(=O)c(-c3ccccc3Cl)c(C(F)(F)F)oc2c1)c1cccs1 1.1 µM

KI MICROM, inactive:
Cc1sc2c(c1C)c(=O)n(Cc1ccccc1)c(=O)n2Cc1ccccc1F > 44.3 µM
COCCN1C(=O)C(O)=C(C(=O)c2ccccc2)C1c1ccccc1OC (stereo not given) 12.4 µM
COc1ccc(-c2c(C)nn3c(=O)c4c([nH]c23)CCCC4)cc1 > 44.3 µM
CCC(C)(C(=O)NC1CCCCC1)N(Cc1cccs1)C(C)=O (stereo not given) > 44.3 µM
Cc1cccc(C)c1NC(=O)C(NC(=O)Cc1cccs1)c1ccccc1 (stereo not given) > 44.3 µM
COc1ccc(C2C(C(=O)N3CCCC(C)C3)c3ccccc3C(=O)N2C)cc1 (stereo not given) > 44.3 µM
O=C(Oc1ccc2c(=O)c(Oc3ccccc3Br)c(C(F)(F)F)oc2c1)c1cccs1 > 44.3 µM
O=C1CC(c2ccccc2C(F)(F)F)C2=C(CC(c3cccs3)CC2=O)N1 (stereo not given) > 44.3 µM
Cc1cccc(C2CC(=O)NC3=C2C(=O)CC(c2cccs2)C3)c1 (stereo not given) > 44.3 µM
COc1cccc(/C=C2/C(=O)NN(c3ccc(C)cc3)C2=O)c1 > 44.3 µM
CCCC(=O)N(Cc1ccco1)S(=O)(=O)c1cccc2cccnc12 > 44.3 µM
COc1cccc(-c2ccnc3[nH]n(-c4ccccc4)c(=O)c23)c1 > 44.3 µM
CC(C)C(=O)N(Cc1ccco1)S(=O)(=O)c1cccc2cccnc12 > 44.3 µM
COc1ccc(OC)c(CNC(=O)Cn2c(=O)sc3ccccc32)c1 > 44.3 µM
